A selection: hits, their analogues and other compounds. The true share with any hit is near 4.3%.
Yeast superoxide: caloric restriction mimetics inhibiting age-related superoxide in yeast; S. cerevisiae aged cells, superoxide DHE fluorescence; active compounds read low; superoxide response (% of plate mean), % at 10 µM; 330,000 compounds, 0.18% hits;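 active means superoxide response under a set limit, about three screen SD below normal, cut at about 65% in these data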;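 further: yeast aged for seven days with compound at 30 °C before DHE staining; 100% = average MFI of all compound-treated wells on the plate with controls excluded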
NALP1 yeast inh: blocks the NALP1 inflammasome reconstituted in yeast. S. cerevisiae NALP1/ASC/caspase-1 growth, X-gal OD620, 72 h. inhibition, % at 10 µM. 280,000 compounds, 0.61% hits. AID 2071; in the data active means inhibition mostly above about 24%, no sharp cut-off; inactive means mostly below about 32%
dFosB act: enhances mouse delta FosB homodimer DNA binding | P13346 | activation, % at 25 µM | AID 493131 | 340,000 compounds, 0.99% hits | purified delta FosB, TAMRA-CDK5 oligo fluorescence polarization; percent of positive-control signal above neutral wells;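 active means mean activation above about 17%, with every replicate also reaching it, limit read from the data, passing the limit was not always enough; inconclusive means only one of the two conditions met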
Target sequence (P13346 whole entry, looked up): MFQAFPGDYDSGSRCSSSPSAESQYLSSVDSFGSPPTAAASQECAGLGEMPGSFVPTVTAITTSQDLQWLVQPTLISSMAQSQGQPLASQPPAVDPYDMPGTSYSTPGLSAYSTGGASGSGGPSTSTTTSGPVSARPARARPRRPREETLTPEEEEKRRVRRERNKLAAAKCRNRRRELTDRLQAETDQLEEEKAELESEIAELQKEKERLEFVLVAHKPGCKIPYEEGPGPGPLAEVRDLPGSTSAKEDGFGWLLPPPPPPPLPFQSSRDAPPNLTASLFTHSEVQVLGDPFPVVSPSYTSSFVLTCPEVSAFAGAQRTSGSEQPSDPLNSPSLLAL
UBC13 inh: inhibitors of human UBC13 polyubiquitin chain formation | inhibition, % at 20 µM | AID 485273 | P61088 | 330,000 compounds, 0.47% hits | TR-FRET; in the data active means inhibition above about 45%, passing the limit was not always enough; inconclusive means no clear call, values can overlap the other calls
NR3A LBD binder: modulators (binders) of human NR3A ligand-binding domain | NR3A LBD differential scanning fluorimetry, Tm shift; 0% = protein alone, 100% = glycine-bound protein | Tm shift relative to glycine control, % at 25 µM | 340,000 compounds, 2.5% hits;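 active means melting temperature shift of at least 10% of the positive control shift, at one fixed dose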
* hit, by the source's call; ? = inconclusive; nt = no result shown.

SMILES	Yeast superoxide	NALP1 yeast inh	dFosB act	UBC13 inh	NR3A LBD binder
COc1cccc(/C=C/C(=O)OCC(=O)Nc2ccc(S(=O)(=O)N3CCCC3)cc2)c1	93.7	5.9	-12.5	6.5	-2.5
COCCNC(=O)CN1C(=O)NC2(CCCc3cc(OC)ccc32)C1=O (stereo unspecified)	90.8	-11.8	-2.9	0.1	-1.1
CCCCC(=O)Nc1ccc(C(=O)Nc2ccc(S(=O)(=O)N3CCCC3)cc2)cc1	87.4	20.7	-6.4	7.4	30.7*
COc1ccc(N2CCN(CCC(O)c3ccc4ccccc4c3)CC2)cc1 (stereo unspecified)	97.8	39.6*	-5.0	1.7	1.1
COc1cccc(CNC(=O)CN2C(=O)CCSc3ccc(S(=O)(=O)N4CCCC4)cc32)c1	111.3	-20.2	-10.2	-6.4	-2.1
CCCN(Cc1cc2cc(C)ccc2[nH]c1=O)C(=O)c1ccccn1	107.6	11.9	-9.7	17.3	-1.3
O=C(NC(=S)Nc1ccccc1)C1CCCCC1	92.3	17.7	2.7	-3.3	0.3
Cc1ccc(NC(=O)c2cccc(C(=O)Nc3ccc(C)cc3C(=O)O)c2)c(C(=O)O)c1	110.9	11.0	4.2	-10.2	24.6*
CCOc1ccc(NC(=O)C2=C(C)NC(=S)NC2c2ccc(O)c(OC)c2)cc1 (stereo unspecified)	117.3	7.7	5.0	-1.2	13.0*
Cc1ccc(C(=O)C(NC(=O)c2ccco2)N2CCOCC2)cc1 (stereo unspecified)	94.8	14.9	-4.3	1.2	10.6*
Cc1ccc(NC(=O)CC2S/C(=N/N=C/c3c[nH]c4ccccc34)NC2=O)cc1 (stereo unspecified)	110.0	28.8	0.4	15.4	11.4*
CCOC(=O)c1ccc(NC(=S)NCCc2ccccc2F)cc1	103.5	-5.4	-8.2	-4.8	10.6*
Cc1ccc(-c2nnn(CC(=O)N(c3cccc(F)c3)C(C(=O)NC3CCCC3)c3ccncc3)n2)o1 (stereo unspecified)	108.9	34.8*	-3.6	-0.6	-2.9
NS(=O)(=O)c1ccc(NC(=O)Nc2ccc(S(N)(=O)=O)cc2)cc1	93.9	nt	nt	-1.8	0.5
C=C(C)COc1ccc(-c2ncncc2-c2ccc(Br)cc2)c(O)c1	80.1	-0.4	-11.1	6.8	-0.5
NC(=O)/C=C/C(=O)Nc1ccc(Cl)cc1	102.4	79.1*	2.5	-5.9	-0.4
O=C(c1cc(C(=O)NCCc2ccccc2)c(=O)n(CCc2ccccc2)c1)c1cc(Cl)ccc1O	93.9	7.0	-7.9	-6.1	13.2*
COc1ccc(S(=O)(=O)N(C)C)cc1NCC(=O)Nc1ccc(Br)c(C)c1	106.0	-17.3	-8.2	-5.3	-2.2
COc1cc(/C=N/NC(=O)COc2ccc(Cl)cc2)ccc1OS(=O)(=O)c1ccc(C)cc1	89.6	-6.2	-2.3	34.3	11.7*
COc1ccc(/C=N/NC(=O)c2nc(Cl)c(Cl)c(N)c2Cl)cc1COc1ccc(F)cc1F	121.1	-9.3	-10.2	-31.5	10.0*
Cc1ccc(O)c(NC(=S)NC(=O)c2ccc(-c3ccc(Cl)cc3)o2)c1	137.9	nt	-0.8	-22.2	29.4*
c1ccc(-c2sc3ccccc3c2-c2ccc(OCCN3CCCC3)cc2)cc1	82.4	nt	-1.5	81.6*	-4.7
COc1cc(NC(=O)COc2ccc(Cl)cc2)ccc1NC(=O)C(C)C	108.1	nt	-11.4	-2.5	0.0
CSC1=NSC2=NC(=O)/C(=C/c3coc4ccc(O)cc4c3=O)C(=N)N12	126.7	23.7	-28.4	-17.1	14.6*
Cc1cccc(NC2=Nc3ccccc3N3C2=Nc2c(c(C)nn2-c2ccccc2)C3c2ccc(O)c(O)c2)c1 (stereo unspecified)	101.2	3.0	-2.9	-11.5	21.8*
SMILES	Yeast superoxide	NALP1 yeast inh	dFosB act	UBC13 inh	NR3A LBD binder
COC(=O)c1cc(OC)c(OC)cc1NC(=O)c1csc(C)c1	100.3	0.2	-2.2	14.6	0.9
CCc1ccc2nc(NC(=O)Cn3cnc4ccccc4c3=O)sc2c1	110.6	12.2	154.4*	8.5	0.5
O=[N+]([O-])c1cccc(N/N=C/c2cccc(O)c2O)c1	103.6	-4.3	-5.1	-18.1	21.0*
COc1ccc(NC(=O)Nc2cccc3ccccc23)c(OC)c1	97.0	-0.5	-3.7	-12.1	-8.4
CNC(=O)CSc1cnc2ccccc2n1	102.5	-10.9	-7.3	-35.2	-1.0
CCCCN(CCCC)C1=Nc2ccccc2N/C1=C(/C#N)C(=O)OCC	96.1	-4.7	-0.9	-9.2	16.8*
COc1ccc(C(=O)N(Cc2sccc2C)C2CCS(=O)(=O)C2)cc1 (stereo unspecified)	101.9	26.1*	-2.2	7.8	-5.2

Bioassay records from PubChem BioAssay.
